Active and inactive are the calls of the source. Unless noted, how the calls were made is not given here.
How the values were obtained:
[1] = resazurin metabolic signal in HepG2 cells – cell-based, resazurin fluorescence, 24 h, PK04 Diversity Set, profiling panel (AID 1172); conditions: HepG2 viability, higher = more signal
[2] = budding yeast growth changes without added modifier – OD600, strain BY4716, 24 h, basal condition, primary screen (AID 1173); conditions: S. cerevisiae BY4716 growth, OD600, 24 h; higher = more signal, called active from +8 up or from −8 down
[3] = viability profiling in MM1S myeloma cells – cell-based, resazurin fluorescence, basal, 24 h, PK04 Diversity Set, profiling panel (AID 1174); conditions: higher = more signal, called active from +8 up or from −8 down;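 further: MM1S multiple myeloma cell line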
[4] = biological target: Dihydroorotate dehydrogenase (quinone), mitochondrial (Plasmodium falciparum (isolate 3D7)) (UniProt Q08210); assay: inhibition of P. falciparum DHODH – biochemical, C-terminal His tag, absorbance 600 nm, primary screen (AID 1175); conditions: PfDHODH enzyme, DCIP absorbance 600 nm; higher = more signal, called active from +8 up or from −8 down;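 further: recombinant parasite enzyme with a five histidine tag at its C terminus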
[5] = inhibition of PAO1 biofilm formation – strain PAO1, LB-PBS medium, absorbance 600 nm, primary screen (AID 1176); conditions: P. aeruginosa PAO1 growth/biofilm, A600, 12 h; higher = more signal
[6] = growth modulation of vineyard yeast isolate – strain RM11-1a, OD600, basal, 24 h, primary screen (AID 1177);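 further: cultures grown under basal conditions with no added stressor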; conditions: S. cerevisiae RM11-1a growth, OD600, 24 h; higher = more signal, called active from +8 up or from −8 down
[7] = growth of efflux-deficient E. coli DRC39 – strain DRC39, OD650, 24 h, E. coli filamentation inducers, primary screen (AID 1178);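 further: growth measured as culture turbidity by optical density at 650 nm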; conditions: E. coli DRC39 acrAB, higher = more signal, called active from +8 up or from −8 down
[8] = growth of efflux-deficient E. coli DRC39 – strain DRC39, OD650, 48 h, E. coli filamentation inducers, primary screen (AID 1179);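 further: screen aims at cell division blockers that make cells filament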; conditions: E. coli DRC39 delta-acrAB growth, higher = more signal, called active from +8 up or from −8 down
[9] = viability profiling in RPMI8226 myeloma cells – cell-based, resazurin fluorescence, basal, 24 h, PK04 Diversity Set, profiling panel (AID 1180); conditions: higher = more signal;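 further: RPMI8826 multiple myeloma cell line at 5000 cells per well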
[10] = biological target: E3 ubiquitin-protein ligase XIAP (Homo sapiens) (UniProt P98170); assay: small molecules binding XIAP protein – biophysical, small-molecule microarray, fluorescence 635 nm, primary screen (AID 1181); conditions: higher = more signal;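 further: score merges 667 nm emission and signal to noise over triplicate slides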
[11] = tested on: XIP peptide (Xip251-270) binding; assay: XIP fragment 251-270 binding compounds – biochemical, small-molecule microarray, fluorescence 635/667 nm, 0.1 µg/mL protein, primary screen (AID 1182); conditions: fluorescent protein binding, 635 nm, higher = more signal, called active from +8 up or from −8 down
XIP peptide (Xip251-270) = assay: compounds binding XIP fragment 251-270 – biochemical, small-molecule microarray, fluorescence 635/667 nm, 0.5 µg/mL protein, primary screen (AID 1183); conditions: fluorescence 635 nm, higher = more signal
[12] = blood-stage malaria parasite viability loss – strain 3D7, DAPI fluorescence, 100 nL, primary screen (AID 1184);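 further: parasites grown inside human red blood cells in medium with human serum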; conditions: P. falciparum 3D7 growth, 3 d, higher = more signal
[13] = biological target: Homeobox protein Hox-A13 (Mus musculus) (UniProt Q62424); assay: disruptors of Hoxa13 oligonucleotide interaction – biochemical, fluorescence polarization, labeled oligonucleotide, primary screen (AID 1185); conditions: Hoxa13:DNA binding, 15 min, higher = more signal, called active from +8 up or from −8 down
[14] = blockers of DNA damage checkpoint Chk1 activation – imaging, HeLa, hydroxyurea, phospho-Chk1 antibody, percent positive cells, primary screen (AID 1186); conditions: hydroxyurea-induced phospho-Chk1 immunofluorescence imaging, higher = more signal
[15] = blockers of DNA damage checkpoint Chk1 activation – imaging, HeLa, hydroxyurea, phospho-Chk1 nuclear intensity, primary screen (AID 1187); conditions: hydroxyurea-induced phospho-Chk1 immunofluorescence imaging, higher = more signal

Homeobox protein Hox-A13 (Mus musculus), sequence (Q62424 whole entry, looked up): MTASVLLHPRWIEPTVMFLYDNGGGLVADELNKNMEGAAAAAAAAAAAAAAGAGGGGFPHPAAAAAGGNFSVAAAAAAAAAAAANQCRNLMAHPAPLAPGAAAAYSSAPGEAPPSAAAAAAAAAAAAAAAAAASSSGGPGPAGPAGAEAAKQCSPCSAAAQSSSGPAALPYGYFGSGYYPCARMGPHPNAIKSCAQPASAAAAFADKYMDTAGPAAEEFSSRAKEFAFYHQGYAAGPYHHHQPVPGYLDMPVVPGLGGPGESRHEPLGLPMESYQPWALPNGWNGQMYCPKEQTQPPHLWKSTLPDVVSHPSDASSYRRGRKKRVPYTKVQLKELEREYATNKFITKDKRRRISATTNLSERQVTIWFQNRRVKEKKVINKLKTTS
Dihydroorotate dehydrogenase (quinone), mitochondrial (Plasmodium falciparum (isolate 3D7)), sequence (Q08210 whole entry, looked up): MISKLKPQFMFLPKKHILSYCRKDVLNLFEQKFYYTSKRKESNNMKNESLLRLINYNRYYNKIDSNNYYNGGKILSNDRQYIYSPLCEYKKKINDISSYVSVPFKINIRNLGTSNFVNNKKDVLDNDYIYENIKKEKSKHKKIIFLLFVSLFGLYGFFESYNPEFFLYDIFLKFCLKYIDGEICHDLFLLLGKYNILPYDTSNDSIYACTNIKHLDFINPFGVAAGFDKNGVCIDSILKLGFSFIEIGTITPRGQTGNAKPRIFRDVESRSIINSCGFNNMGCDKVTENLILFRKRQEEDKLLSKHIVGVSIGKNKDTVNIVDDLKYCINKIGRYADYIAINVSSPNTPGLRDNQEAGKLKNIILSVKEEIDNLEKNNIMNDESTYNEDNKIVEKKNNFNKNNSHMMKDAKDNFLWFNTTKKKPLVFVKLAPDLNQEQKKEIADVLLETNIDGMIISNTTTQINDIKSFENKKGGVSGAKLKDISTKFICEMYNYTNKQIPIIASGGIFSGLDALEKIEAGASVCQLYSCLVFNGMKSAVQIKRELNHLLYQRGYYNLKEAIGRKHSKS
E3 ubiquitin-protein ligase XIAP (Homo sapiens), sequence (P98170 whole entry, looked up, the tested form may be a part): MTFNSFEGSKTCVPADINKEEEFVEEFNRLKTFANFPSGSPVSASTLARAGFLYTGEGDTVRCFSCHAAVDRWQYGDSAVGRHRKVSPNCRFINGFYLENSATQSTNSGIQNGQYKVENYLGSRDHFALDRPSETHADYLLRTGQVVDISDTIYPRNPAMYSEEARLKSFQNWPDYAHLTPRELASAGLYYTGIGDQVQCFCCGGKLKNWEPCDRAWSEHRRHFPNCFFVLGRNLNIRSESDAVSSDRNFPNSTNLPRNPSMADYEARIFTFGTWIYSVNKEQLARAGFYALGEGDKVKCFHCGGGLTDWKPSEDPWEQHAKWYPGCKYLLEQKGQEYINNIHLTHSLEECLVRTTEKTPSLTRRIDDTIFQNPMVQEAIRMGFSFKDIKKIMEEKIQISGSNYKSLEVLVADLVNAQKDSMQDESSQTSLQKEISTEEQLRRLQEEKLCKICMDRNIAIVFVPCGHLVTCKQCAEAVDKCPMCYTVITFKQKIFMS

Structure (SMILES)	z-score [1]	z-score [2]	z-score [3]	composite z-score [4]	z-score [5]	z-score [6]	z-score [7]	z-score [8]	z-score [9]	composite z-score [10]	composite z-score [11]	composite z-score (XIP peptide (Xip251-270))	z-score [12]	z-score [13]	z-score [14]	z-score [15]
CCOC(=O)C[C@H]1[C@H](OC(=O)Cc2ccc3c(c2)OCO3)[C@@H](NC(=O)c2ccc(-c3ccccc3)cc2)c2cc(OCCCO)ccc2N1C(=O)c1ccccc1	0.0575	0.188 (inactive)	0.106 (inactive)	-0.0887 (inactive)	0.608 (inactive)	0.412 (inactive)	1.02 (inactive)	1.16 (inactive)	-0.264	-0.17	-0.238 (inactive)	0.729	-1.77	-1.88 (inactive)	-0.467 (inactive)	-0.214 (inactive)
CCCCCN1CC=CC23O[C@@H]4/C=C\CCCOC(=O)C4[C@H]2C(=O)N(CCCCCCO)[C@@H]3C1=O (some centres undefined)	0.239	-2.73 (inactive)	0.972 (inactive)	-2.25 (inactive)	1.45 (inactive)	-3.12 (inactive)	0.758 (inactive)	0.868 (inactive)	1.42	0.147	0.403 (inactive)	-0.0516	-1.13	-5.27 (inactive)	-0.792 (inactive)	-0.702 (inactive)
COC(=O)[C@@]1(Cc2ccccc2)[C@H]2c3cc(C(=O)N4CCCC4)n(Cc4ccc(C)o4)c3C[C@H]2CN1C(=O)c1ccccc1	-1.59	0.476 (inactive)	-1.5 (inactive)	-0.376 (inactive)	0.399 (inactive)	-0.219 (inactive)	-0.691 (inactive)	-0.471 (inactive)	-2.47	0.0632	1.04 (inactive)	0.814	-1.11	-4.62 (inactive)	0.56 (inactive)	0.421 (inactive)
COc1ccc(C(O)C2C=CC3C(=O)N(c4ccccc4)C(=O)C3N2Nc2ccc([N+](=O)[O-])cc2)cc1OCc1ccccc1 (centres undefined)	-0.46	0.948 (inactive)	-0.644 (inactive)	0.323 (inactive)	2.14 (inactive)	-0.384 (inactive)	-0.908 (inactive)	-0.337 (inactive)	-0.839	-0.0655	0.522 (inactive)	0.891	-0.303	-1.46 (inactive)	-0.105 (inactive)	-1.67 (inactive)

Source: PubChem BioAssay
